# Several values for one entry are separate records, joined by “and”; a condition that tells them apart may be missing. Equal entries are not always repeated. Activity calls are given as the source filed them. Unless noted, how the calls were made is not given here.
# System: not listed separately
# Assay: compounds altering circadian rhythm period length – cell-based, LOPAC library, luminescence reporter (AID 2774);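 further: values are relative to mean of DMSO wells on each plate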
# Conditions: circadian reporter cells, at 7 µM, actives lie on both sides
row,SMILES,period change
1,O=c1[nH]cc(F)c(=O)[nH]1,0.215 h (inactive)
2,CCc1cccc2c3c([nH]c12)C(CC)(CC(=O)O)OCC3 (configuration not stated),-0.07 h (inactive)
3,Nc1ncn([C@@H]2O[C@H](CO)[C@@H](O)[C@H]2O)c(=O)n1,0.105 h (inactive)
4,Cc1ccccc1C(OCCN(C)C)c1ccccc1 (configuration not stated),0.21 h (inactive)
5,NC(=O)c1cnccn1,0 h (inactive)
6,OCCN1CCN(CCCN2c3ccccc3Sc3ccc(C(F)(F)F)cc32)CC1,0.01 h (inactive)
7,Cn1cnc([N+](=O)[O-])c1Sc1ncnc2nc[nH]c12,0.485 h (inactive)
8,CCCNCC(O)COc1ccccc1C(=O)CCc1ccccc1 (configuration not stated),-0.03 h (inactive)
9,Clc1ccc2c(c1)C(N1CCNCC1)=Nc1ccccc1O2,0.105 h (inactive)
10,NS(=O)(=O)c1cc2c(cc1Cl)NC=NS2(=O)=O,0.02 h (inactive)

# System: not listed separately
# Assay: compounds altering viability of human ES cells (AID 493140);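 further: cells exposed to compounds for four days before counting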
# Conditions: human embryonic stem cell survival screen; stronger effect = higher value
row,SMILES,survival
1,CCc1nc(N)nc(N)c1-c1ccc(Cl)cc1,16.9 (inactive)
2,CCc1cccc2c3c([nH]c12)C(CC)(CC(=O)O)OCC3 (configuration not stated),14.8 (inactive)
3,Cc1ccccc1C(OCCN(C)C)c1ccccc1 (configuration not stated),11.9 (inactive)
4,Cc1ccc(C)c(OCCCC(C)(C)C(=O)O)c1,20.8 (inactive)
5,NC(=O)c1cnccn1,19.9 (inactive)
6,N[C@@H](C(=O)N[C@@H]1C(=O)N2C(C(=O)O)=C(Cl)CS[C@H]12)c1ccccc1,9 (inactive) and 6.75 (inactive)
7,CO[C@@]1(NC(=O)Cc2cccs2)C(=O)N2C(C(=O)O)=C(COC(N)=O)CS[C@@H]21,2.08 (inactive)
8,OCCN1CCN(CCCN2c3ccccc3Sc3ccc(C(F)(F)F)cc32)CC1,5.33 (inactive)
9,CN(C)CCOC(c1ccc(Cl)cc1)c1ccccn1 (configuration not stated),2.92 (inactive)
10,Cc1onc(-c2c(Cl)cccc2Cl)c1C(=O)N[C@@H]1C(=O)N2[C@@H]1SC(C)(C)[C@@H]2C(=O)O,4 (inactive)
11,COc1cc2nc(N(C)CCCNC(=O)C3CCCO3)nc(N)c2cc1OC (configuration not stated),6.42 (inactive)
12,NS(=O)(=O)c1cc(C2(O)NC(=O)c3ccccc32)ccc1Cl (configuration not stated),4.42 (inactive)
13,C/C=C/C(=O)N(CC)c1ccccc1C,6.17 (inactive)
14,COc1ccc(OC)c(C(O)CNC(=O)CN)c1 (configuration not stated),18.8 (inactive)
15,Cn1cnc([N+](=O)[O-])c1Sc1ncnc2nc[nH]c12,7.25 (inactive)
16,c1ccc2[nH]c(-c3cscn3)nc2c1,7.75 (inactive)
17,CCCNCC(O)COc1ccccc1C(=O)CCc1ccccc1 (configuration not stated),6.75 (inactive)
18,COc1ccccc1OCC(O)COC(N)=O (configuration not stated),33.1 (inactive)
19,OC(CCN1CCCC1)(c1ccccc1)C1CCCCC1 (configuration not stated),7.33 (inactive)
20,O=C1C(CCS(=O)c2ccccc2)C(=O)N(c2ccccc2)N1c1ccccc1 (configuration not stated),40.2 (inactive)
21,COC(=O)Nc1nc2ccc(C(=O)c3ccccc3)cc2[nH]1,1 (inactive)
22,NCc1ccc(S(N)(=O)=O)cc1,13.4 (inactive)
23,CC(C)(C)NCC(O)COc1cccc2c1C[C@H](O)[C@H](O)C2 (some centres not stated),5.83 (inactive)
24,NS(=O)(=O)c1cc2c(cc1Cl)NC=NS2(=O)=O,13.6 (inactive)

# System: not listed separately
# Assay: P. berghei load reduction in hepatocytes – cell-based, HepG2, luciferase luminescence, HepG2 viability, primary screen (AID 624349; in the data active means parasite load remaining mostly below about 12%, no sharp cut-off; inactive means mostly above about 10%;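 further: 100% = mean of DMSO negative control wells on the same plate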)
# Conditions: P. berghei liver stage in HepG2, luciferase luminescence, concentration not given here; parasite load remaining: stronger effect = lower value; viability: measured here: HepG2 viability without parasites
SMILES,viability,parasite load remaining
Nc1ncn([C@@H]2O[C@H](CO)[C@@H](O)[C@H]2O)c(=O)n1,101% and 77.2% and 95%,162% (inactive) and 170% (inactive) and 176% (inactive)
CCCCCCNC(=O)n1cc(F)c(=O)[nH]c1=O,90% and 80.4%,405% (inactive) and 109% (inactive)
COC1=CC(=O)C[C@@H](C)[C@]12Oc1c(Cl)c(OC)cc(OC)c1C2=O,139% and 48% and 184%,86.5% (inactive) and 55.9% (inactive) and 116% (inactive)
Cc1ncc([N+](=O)[O-])n1CC(C)O (configuration not stated),85.3% and 77% and 71%,136% (inactive) and 103% (inactive) and 36% (inactive)
CN(C)CCc1c[nH]c2ccc(C[C@H]3COC(=O)N3)cc12,90.7% and 99.3% and 74.3%,65.6% (inactive) and 76.6% (inactive) and 61% (inactive)
O=S(=O)(O)CCS,104% and 70.5% and 96.3%,51.7% (inactive) and 115% (inactive) and 24.6% (inactive)
CN(CCOc1ccc(CC2SC(=O)NC2=O)cc1)c1ccccn1 (configuration not stated),80.3% and 91.8% and 74.9%,–
CN1CCCC(n2nc(Cc3ccc(Cl)cc3)c3ccccc3c2=O)CC1 (configuration not stated),75.4% and 180% and 64.4%,30% (inactive) and 46.4% (inactive) and 19.4% (inactive)
CC(C)(C)NCC(O)COc1cccc2c1C[C@H](O)[C@H](O)C2 (some centres not stated),124% and 85.6% and 141%,69.2% (inactive) and 72.2% (inactive) and 65.4% (inactive)

# System: Hepatitis C virus NS3 helicase
# Assay: blockers of NS3h binding to ssDNA – biochemical, fluorescence polarization, LOPAC1280 library, primary screen (AID 687035; in the data active means inhibition above about 37%)
# Conditions: Purified HCV NS3 helicase, Cy5-dT15 ssDNA binding fluorescence polarization; stronger effect = higher value; concentration not given here
row,SMILES,inhibition
1,O=c1[nH]cc(F)c(=O)[nH]1,-1% (inactive)
2,CCc1cccc2c3c([nH]c12)C(CC)(CC(=O)O)OCC3 (configuration not stated),-3% (inactive)
3,Nc1ncn([C@@H]2O[C@H](CO)[C@@H](O)[C@H]2O)c(=O)n1,-1% (inactive)
4,Cc1ccccc1C(OCCN(C)C)c1ccccc1 (configuration not stated),-2% (inactive)
5,NC(=O)c1cnccn1,1% (inactive)
6,OCCN1CCN(CCCN2c3ccccc3Sc3ccc(C(F)(F)F)cc32)CC1,-2% (inactive)
7,COc1cc2nc(N(C)CCCNC(=O)C3CCCO3)nc(N)c2cc1OC (configuration not stated),-3% (inactive)
8,Cn1cnc([N+](=O)[O-])c1Sc1ncnc2nc[nH]c12,-2% (inactive)
9,CCCNCC(O)COc1ccccc1C(=O)CCc1ccccc1 (configuration not stated),-1% (inactive)
10,Clc1ccc2c(c1)C(N1CCNCC1)=Nc1ccccc1O2,-4% (inactive)
11,NS(=O)(=O)c1cc2c(cc1Cl)NC=NS2(=O)=O,-2% (inactive)

# — PubChem BioAssay
